Screening data from PubChem BioAssay.
Most compounds without a hit are left out; they make up all but 9.2% or so of the library.
ELG1 repair inh – blocks ELG1-dependent DNA repair in HEK293T cells. HEK293T ELG1-luciferase reporter, luminescence, 16 h; DNA damage induced by 5-fluorouridine. Potency, µM (series often up to 46.1 µM), for inactives: top-dose activity change, negative = inhibition, usual class: inhibitors. 330,000 tested, 2.3% active. AID 504467; note: % is set by controls: 0 for no effect and ±100 for the full control effect; nearly all actives have a fitted effect of over 55% in size
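Luminescence from the luciferase reporter, measured 30 min after ONE-Glo reagent at room temperature, was the read-out. Beforehand, 2,000 cells per well were exposed for 16 hr at 37 °C to 5-fluorouridine together with compound or vehicle.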
ELG1 genotoxic – inducers of genotoxicity in HEK293T ELG1-luciferase cells; HEK293T ELG1-luciferase reporter, luminescence, 16 h; Potency, µM (highest dose often 46 µM), for the others: at the highest dose activity change, positive = activation, usual class: activators; 330,000 tested, 1.3% active; AID 504466; note: % of control where 0% means no effect; nearly all actives have a fitted effect of over 60% in size
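Genotoxic stress is detected as increased luminescence from luciferase-tagged ELG1 in HEK293T cells, measured with ONE-Glo after a 16 hr treatment at 37 °C.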
FLuc counter – counter-screen for miR-21 project: firefly luciferase inhibitors or activators; purified FLuc, Km substrates, luminescence inhibition; 360,000 tested, 6.9% active; AID 588342; P08659; Potency, µM (series often up to 57.5 µM), without a hit: top-dose activity change, negative = inhibition, most hits filed as inhibitors;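 note: plate controls were vehicle for no effect and reference inhibitor for full effect; nearly all actives have a fitted effect of over 55% in size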
Target sequence (P08659 whole entry, looked up): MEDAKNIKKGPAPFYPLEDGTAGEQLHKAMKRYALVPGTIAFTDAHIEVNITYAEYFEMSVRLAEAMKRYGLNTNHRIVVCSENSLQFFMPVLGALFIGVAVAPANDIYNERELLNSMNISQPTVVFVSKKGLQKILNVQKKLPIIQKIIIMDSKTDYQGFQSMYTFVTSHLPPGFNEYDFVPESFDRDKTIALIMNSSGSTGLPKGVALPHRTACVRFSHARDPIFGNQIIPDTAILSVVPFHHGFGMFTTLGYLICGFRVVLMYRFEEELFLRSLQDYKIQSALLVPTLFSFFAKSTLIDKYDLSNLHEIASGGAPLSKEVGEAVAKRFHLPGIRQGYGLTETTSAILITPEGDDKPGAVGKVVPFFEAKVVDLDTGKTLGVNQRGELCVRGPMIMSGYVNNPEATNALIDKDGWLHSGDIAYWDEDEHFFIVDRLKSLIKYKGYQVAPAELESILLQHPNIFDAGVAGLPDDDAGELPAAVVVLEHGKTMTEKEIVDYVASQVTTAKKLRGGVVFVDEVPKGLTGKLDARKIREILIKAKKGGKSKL
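Biochemical qHTS of compounds, final roughly 60 µM downward over six points, against 10 nM purified firefly luciferase using Km concentrations of substrates (10 uM D-luciferin, 10 uM ATP) in Tris acetate pH 7.5 buffer; luminescence output.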
Rab9 promoter act – activators of Rab9 promoter. Huh7 Rab9 promoter-luciferase reporter, luminescence, 24 h. Potency, µM (titrated, usually from 9.22 µM), for the others: at the top dose activation, negative = inhibition, usual class: activators. 320,000 tested, 2.8% active. AID 485297; note: % of control where 0% means no effect; nearly all actives have a fitted effect of over 60% in size
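Luciferase signal after 10 min detection reagent at ambient indicates Rab9 promoter upregulation; stably transfected Huh7 cells were treated 24 h with compound in DMSO at 37 °C, 5% CO2.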
SMN2 splice up – increases expression of the SMN2 splice variant; HEK293 SMN2-luciferase splicing reporter, luminescence, 30-36 h; Potency, µM (series often up to 46.1 µM), for the others: at the highest dose activity change, positive = activation, most hits filed as activators; 210,000 tested, 2.8% active; note: % of control where 0% means no effect; nearly all actives have a fitted effect of over 55% in size
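HEK293 cells carry an SMN2 […]–luciferase reporter in which exon 7 inclusion puts luciferase in frame. Cells were plated 10-12 h before compound addition, then incubated 30-36 h at 37C. ONE-Glo luminescence was read; sodium butyrate at 4.5 mM final served as control.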
NPC1 prom act – activates the NPC1 promoter. Huh7 NPC1 promoter luciferase reporter, 24 h. Potency, µM (highest dose often 9.22 µM), inactives show top-dose activation, most hits filed as activators. 320,000 tested, 2.4% active. AID 485313; note: % of control where 0% means no effect; nearly all actives have a fitted effect of over 60% in size
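Stable NPC1-promoter luciferase Huh7 line; cpd (DMSO) 24 h, 37 °C, 5% CO2; Amplite luciferase reagent 10 min RT; luminescence readout. qHTS format.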
Starred values were filed as active, the others as inactive; ? = inconclusive; . = no result shown; [ ] = another dose, or the depositor's remark. Calls come from the whole dose curve; as a rule, active = well fitted curve in the direction sought with a large enough effect; inconclusive = small, poorly fitted or top-dose-only effect, or another doubt; inactive = no such curve, though single readings can be large; an effect the other way counts as inactive or inconclusive. Potency is the fitted concentration of half-maximal effect.

SMILES | ELG1 repair inh | ELG1 genotoxic | FLuc counter | Rab9 promoter act | SMN2 splice up | NPC1 prom act
CCOC(=O)c1c(C)n(-c2ccccc2)c2ccc(OC(=O)c3ccccc3)cc12 | . | . | -8% | . | -33% | .
O=C(NN=Cc1ccc(N2CCOCC2)s1)c1ccc([N+](=O)[O-])cc1 | 9.2µM* | -9% | . | . | . | .
Cc1cc(NC(=O)c2sc3ccccc3c2O)no1 | ? | 10µM* | 9.5µM* | 3.2µM* | . | 1.6µM*
COCCNC(=O)c1cc2c(s1)-c1ccc(Cl)cc1SC2 | ? | ? | 6µM* | 2.2µM* | . | 2.5µM*
C/C(=N/Nc1nc(C)c(C)s1)c1cccc([N+](=O)[O-])c1 | -8% | ? | 12µM* | ? | . | ?
CN(Cc1cnn(Cc2ccccc2)c1)C(=O)c1cccc(S(=O)(=O)N2CCOCC2)c1 | -21% | -1% | 4% | -15% | . | -20%
CC(=O)c1cccc(NC(=O)C(C)OC(=O)CN2C(=O)NC(C)(C)C2=O)c1 (stereo not drawn) | 10% | -2% | 0% | -5% | . | -6%
Oc1ccc(C2C[C@H]3CC[C@@H]2C3)cc1O (stereo partly drawn) | 3% | ? | 12µM* | 7% | . | -15%
CN1/C(=C/C(=O)C2CCC2)Sc2ccccc21 | ? | ? | 17µM* | ? | ? | ?
Cc1ccc(S(=O)(=O)N2CCCCCC2)cc1C(=O)NCc1ccccn1 | ? | -7% | 7% | 0% | . | -1%
COc1cc(NC(=O)c2cc(-c3ccc4c(c3)OCO4)on2)cc(OC)c1OC | -4% | -2% | 2% | -28% | 3% | -33%
O=C(Nc1ccccc1C(=O)O)c1cccc(NC(=O)c2ccccc2Br)c1 | 0% | -3% | 24µM* | -5% | . | 0%
CC(/C=N/Nc1nc(N2CCCCC2)nc(N2CCCCC2)n1)=C\c1ccccc1 | 8% | -5% | 3% | -1% | -29% | 11%
O=C(CSc1ncccc1-c1nc2ccccc2[nH]1)N1CCCCC1 | ? | 15% | 17µM* | 12% | 5% | 10%
COc1ccc(-c2cc(-c3ccccc3)nc(SCC(=O)Nc3nccs3)c2C#N)cc1 | ? | -2% | 13µM* | -4% | . | -1%
CC(=O)Nc1ccc(-c2nc3ccc(NC(C)=O)cc3o2)cc1 | ? | ? | ? | 2µM* | . | 2.5µM*
COc1cccc(NC(=O)c2oc3ccccc3c2NC(=O)COc2ccccc2C)c1 | . | . | -14% | . | 16% | .
Cn1cc(/C=C2\SC(=S)N(NC(=O)c3ccccc3)C2=O)c2ccccc21 | -21% | 2% | ? | 2% | -1% | 8%
O=C(NNC(=O)c1ncc(Cl)c(Cl)c1Cl)c1ccc(F)cc1 | 19% | 1% | -3% | 3% | . | 11%
O=C1c2ccccc2C(=O)N1OCc1cccc(Cl)c1 | ? | 3% | 19µM* | 4% | -20% | 0%
Cc1cc(C(=O)NCCC2=CCCCC2)ccc1[N+](=O)[O-] | ? | ? | 12µM* | 1.8µM* | . | 4.5µM*
C#CCOCCOCCOCCNc1nc(N2CCN(C(=O)CCCCCCCCCCNC(=O)[C@@H](CCC(=O)O)n3cc(CCCCCN)nn3)CC2)nc(N2CCN(C(=O)CCCCCCCCCCNC(=O)[C@H](CCCCN)n3cc(C[C@@H](C)CC)nn3)CC2)n1 | 3.2µM* | 8% | 5% | -1% | . | -3%
COc1ccc(-n2nc(C(=O)NCC(=O)N3CCC(C(N)=O)CC3)c3ccccc3c2=O)cc1 | 9% | ? | 11µM* | 8% | . | 9%
Cc1c(NC(=O)Cn2ccc([N+](=O)[O-])n2)c(=O)n(-c2ccccc2)n1C | -8% | -1% | -2% | 3% | -4% | 0%
CC(C)(C)C(=O)NC(n1cnc2c(N3CCOCC3)ncnc21)C(Cl)(Cl)Cl (stereo not drawn) | ? | -10% | -5% | -1% | . | -3%
